Out of some 290,000 compounds screened, about 27,000 (9.3%) were called active. Rule as the data show it: active = inhibition mostly above about 28% (no sharp cut-off); inactive = mostly below about 43%. Shown is part of a subset that was picked to be rich in actives.

The nature of the experiment: A qHTS for Small Molecule Inhibitors of Shiga Toxin. Also: 0% is about no effect. As to conditions: Vero cells, Shiga toxin protein synthesis inhibition reporter; at 38.7 µM, hits give high values. In general terms: qHTS replaces the single test concentration by a dilution series.
By inhibition is commonly meant the relative decrease from the control value, in per cent. As for `O=C(Nc1ccc2c(c1)OCCO2)C1CCCN(c2ncccn2)C1` (stereo not given), the inhibition is 66.6% (active).

In the case of `CC12CN3CCN(CC(C3)/C1=N\NC(=O)c1ccccc1N)C2`, the inhibition is 60.8% (active).

As to `COc1ccc(C=Nc2cccc3ncccc23)cc1`, the inhibition was -17.4% (inactive).

On to `Cc1cccc(NC(=O)NC(=S)NC(=O)c2ccccc2)c1`, for which the inhibition was 80.2% (active).

In the case of `CC(=O)N1CCOc2ccc(S(=O)(=O)N3CCC(C(=O)Nc4ccccc4F)CC3)cc21`, the inhibition is -3.81% (inactive).

In the case of `Cc1nn(C)cc1CNC(=O)Nc1ccc(Cl)cc1`, the inhibition is 58.7% (active).

Regarding `Oc1[nH]c2ccc(Br)cc2c1N=Nc1nn[nH]n1`, the inhibition was 2.43% (inactive).

Turning to `O=C(COCc1cc(-c2ccc3c(c2)OCO3)on1)N1CCN(c2cccc(Cl)c2)CC1`, the inhibition is 4.57% (inactive).

As for `COc1ccc(/C(N)=N/OC(=O)Oc2ccccc2)cc1`, the inhibition is -9.52% (inactive).

Regarding `O=C(O)C1CCN(C(=O)OCc2ccccc2)CC1`, the inhibition was 80.9% (active).

On to `CCOc1cc(-c2noc(CCCC(=O)NC3CCCCC3)n2)ccc1OC`, for which the inhibition is -9.28% (inactive).

For `O=C(NC(Cc1c[nH]c2ccccc12)C(=O)N/N=C/c1ccc(Br)cc1)c1cccs1` (stereo not given), the inhibition was -8.84% (inactive).

On to `O=C(NNC(=O)C1CCCC1)c1ccc(F)cc1`, for which the inhibition is 10.8% (inactive).

For the compound `COc1ccc(N(CCC#N)S(=O)(=O)c2ccc(Cl)cc2)cc1`, the inhibition was 42.6% (active).

For `CCOCCCNC(=O)C1(O)c2cc(Br)ccc2NC(=O)N1c1ccc(C)c(C)c1` (stereo not given), the inhibition was -7.51% (inactive).

With `CCOC(=O)C1C(c2ccc(Cl)cc2)NC(=S)NC1(O)C(F)(F)F` (stereo not given), the inhibition is -9.88% (inactive).

Regarding `Cc1nc2ccc(NC(=O)N3CCC(c4ccccc4)C3)cc2nc1C` (stereo not given), the inhibition was 2.35% (inactive).

Turning to `Cc1[nH][nH]c(=O)c1C(c1ccc2c(c1)OCO2)c1c(C)[nH][nH]c1=O`, the inhibition was -5.46% (inactive).

Consider `O=C(Nc1cccn(Cc2ccccc2Cl)c1=O)NC1CCCCC1`, for which the inhibition is 33% (inactive).

As for `COc1cccc(NC(=O)c2nn(-c3ccc(OC)cc3OC)c(=O)c3ccccc23)c1`, the inhibition was -8.21% (inactive).

As to `O=C(O)c1ccc(/C=N/NC(=O)c2ccc(Br)cc2)cc1`, the inhibition was 17.5% (inactive).

`COc1ccccc1-c1nnc(SCC(=O)N2CC(C)CC(C)C2)o1` (stereo not given): the inhibition was -7.49% (inactive).

As for `Cn1c(=O)c2sccc2n(Cc2ccc(Br)cc2)c1=O`, the inhibition is 22.9% (inactive).

`CC(C)CNC(=O)c1cc(-c2ccc(Br)cc2)on1`: the inhibition is 52.5% (active).

Turning to `O=C(c1cccs1)N1CCN(C(=O)N2CCOCC2)CC1`, the inhibition was -6.78% (inactive).

As to `CCC(=O)Nc1ccc2nn(-c3ccc(F)cc3)nc2c1`, the inhibition is 74.1% (active).

For the compound `COc1ccc(-c2cc(C(=O)N3CCN(c4ccc(F)cc4)CC3)no2)cc1`, the inhibition is 11.7% (inactive).

Consider `CCc1c(C)sc(NC(=O)/C=C/c2ccc3c(c2)OCO3)c1C(=O)OC`, for which the inhibition was -7.04% (inactive).

For the compound `Cc1c(C(=O)N2CCCC2)c(S(=O)(=O)NCC(C)c2ccccc2)c(C)n1C` (stereo not given), the inhibition was -3.94% (inactive).

On to `COc1ccc2cc(C(=O)C3CCCN(C(=O)c4sc(C)nc4C)C3)ccc2c1` (stereo not given), for which the inhibition was 15.6% (inactive).

With `O=C(c1cc(-c2ccncc2)nc2ccccc12)N1CCC2(CC1)OCCO2`, the inhibition is 11.7% (inactive).

Regarding `Cc1ccccc1NC(=O)CSc1nc2ccc(Nc3nc(N4CCOCC4)nc(N4CCOCC4)n3)cc2s1`, the inhibition was 23.8% (inactive).

`COc1ccccc1CCNC(=O)C1CCN(C(=O)/C=C/c2ccccc2)CC1`: the inhibition is 39.9% (inactive).

As for `COc1ccc(NC(=O)N2CCC(Cc3ccccc3)CC2)cc1`, the inhibition is 35.2% (inactive).

With `COC(CNC(=O)c1ccc2c(c1)ncn2-c1cc(C)cc(C)c1)OC`, the inhibition was 4.27% (inactive).

With `CC1CCCCN1C(=S)NCc1ccccc1` (stereo not given), the inhibition is -6.29% (inactive).

In the case of `O=C(COc1ccc(-c2ccccc2)cc1)NN=C1CCCC1`, the inhibition is -0.705% (inactive).

Regarding `Cn1c(C(=O)N2CCCC(C(=O)NCc3ccccc3)C2)cc2sccc21` (stereo not given), the inhibition is 18.4% (inactive).

Take `CC(=O)Nc1cccc(C(=O)OCN2C(=O)c3ccccc3C2=O)c1`: the inhibition is -7.54% (inactive).

As for `NC(=O)COc1ccccc1C(=O)NC12CC3CC(CC(C3)C1)C2`, the inhibition was -4.22% (inactive).

`COC(=O)c1ccc(NC(=O)CSc2nnc(C3CC3)n2C)cc1`: the inhibition is 17.5% (inactive).

Regarding `Cn1cc(C(=O)NCc2ccccc2F)cn1`, the inhibition was 14.6% (inactive).

In the case of `O=C(CSc1nc(O)c(Cc2ccccc2)c(=O)[nH]1)Nc1nc2c(s1)CCCC2`, the inhibition was 40.8% (active).

For the compound `COc1ccc(CNC(=O)CN(c2ccc(OC)c(Cl)c2)S(=O)(=O)c2ccc(C)cc2)cc1`, the inhibition was 15.2% (inactive).

For `COc1ccccc1Oc1ccc(N/C=C2/CCCC2=O)cc1`, the inhibition was 33.6% (inactive).

In the case of `CC(C)n1c(=O)[nH]c2cc(C(=O)Nc3ccccc3)ccc21`, the inhibition is -20.3% (inactive).

Take `Cc1ccc(/C(N)=N/OC(=O)COc2ccc(Cl)c(C)c2)cc1`: the inhibition is 21.4% (inactive).

For `CC1CCN(C(=O)c2ccc3c(=O)n4c(nc3c2)CCCCC4)CC1`, the inhibition is 19.9% (inactive).

Regarding `O=C(Nc1ccc(N2CCOCC2)cc1)c1ccc2c(c1)OCO2`, the inhibition is 76.4% (active).

Turning to `CC1CCN(C(=O)c2ccc3c(c2)NC(=O)CN3)CC1`, the inhibition is -6.93% (inactive).

For the compound `O=S(=O)(NCCc1csc(-c2ccccc2)n1)c1cccnc1`, the inhibition is 129% (active).

As to `O=C(c1ccccc1)c1ccc(OC(=O)N2CCCC2)cc1`, the inhibition is 47.5% (active).

Regarding `CC(=O)Nc1ccc(S(=O)(=O)N(C)CC(=O)NCCC2=CCCCC2)cc1`, the inhibition is -23.7% (inactive).

`CCc1cc(-c2nnc(SCC(=O)NC3CC3)n2C)cs1`: the inhibition was 14.1% (inactive).

As for `COc1ccc(C2=NOC(COC(=O)c3ccc4ccccc4n3)C2)cc1` (stereo not given), the inhibition is 22.8% (inactive).

As for `CCOC(=O)[C@H]1[C@H]2COc3cc(OC)ccc3[C@@H]2N2C(=O)N(c3ccc(Br)cc3)C(=O)[C@@]12C`, the inhibition was -9.26% (inactive).

For `CC(=O)N1CCN(CC(c2ccccc2)c2ccccc2)CC1`, the inhibition is -3.73% (inactive).

Turning to `Cc1ccccc1CC1(CO)CCCN(C(=O)c2cc(-c3ccccc3)no2)C1` (stereo not given), the inhibition was 51% (inactive).

Take `O=C(Nc1ccc(Cl)cc1)c1cccc(OC(=S)N2CCOCC2)c1`: the inhibition was 18% (inactive).

As to `O=C(COC(=O)c1n[nH]c2ccccc12)NCc1ccccc1`, the inhibition is -4.54% (inactive).

Take `O=C(N/N=C/c1ccc([N+](=O)[O-])o1)c1cn(-c2ccccc2)nc1-c1ccc(F)cc1`: the inhibition was 8.71% (inactive).

Turning to `COc1ccc(CCNC(=O)CCC(=O)NC2CCCCC2)cc1OC`, the inhibition was 10.5% (inactive).

Turning to `COc1ccc(OC)c(CNC(=O)c2cc(=O)[nH]c3ccc(S(=O)(=O)N4CCCC4)cc23)c1`, the inhibition is -3.87% (inactive).

With `Cc1ccc(S(=O)(=O)NC(=O)c2cccc(C)c2)cc1`, the inhibition was 18.1% (inactive).

For the compound `COc1ccccc1NC(=O)CCC(=O)OC(C)C(=O)c1ccccc1` (stereo not given), the inhibition is -0.996% (inactive).

`COC(=O)C1C(=O)c2c([nH]c(C(=O)OCCSC)c2C)CC1C` (stereo not given): the inhibition was 57.7% (active).

Take `Cc1cccc(CNS(=O)(=O)c2ccc(-c3cnc(C4CC4)o3)cc2)c1`: the inhibition is 13.9% (inactive).

Turning to `COc1ccc(OC)c(CNC(=O)CCc2nc(-c3cccs3)no2)c1`, the inhibition was 4.93% (inactive).

As to `Nc1ccc2nn(-c3ccc(Cl)cc3)nc2c1`, the inhibition was 99% (active).

Take `CCc1nn(CCCC(=O)Nc2ccc(C)cc2C)c(=O)c2cc3occc3n12`: the inhibition was -5.79% (inactive).

Consider `Cc1c(S(=O)(=O)N2CC(C)CC(C)C2)c(=O)n(C)c(=O)n1C` (stereo not given), for which the inhibition was -33.2% (inactive).

Regarding `Cc1ccc(CSc2nc3[nH]ncc3c(=O)[nH]2)cc1`, the inhibition was 136% (active).

`COc1cc(OC)cc(C(=O)NCCCn2ccnc2)c1`: the inhibition was 13.8% (inactive).

With `CSCc1cc(N(C)C)nc(SCc2ccc(Cl)cc2Cl)n1`, the inhibition was -20.3% (inactive).

Take `COc1ccc(CN2CCC(n3nccc3NC(=O)CCCc3ccccc3)CC2)cc1C`: the inhibition is -2.11% (inactive).

With `Cc1c(C(=O)Nc2cccc(-c3nnc4n3CCCCC4)c2)oc2ccccc12`, the inhibition is 35% (inactive).

`Cc1ccc(-n2c(C)nnc2SCC(=O)NC2CC2)cc1`: the inhibition is -29.3% (inactive).

As for `COc1ccc(N(CC(=O)N2CCCCCC2)S(=O)(=O)c2ccccc2)cc1`, the inhibition is 32.1% (inactive).

As for `O=C(c1cccc(-n2cccc2)c1)N1CCN(S(=O)(=O)c2ccc(F)cc2)CC1`, the inhibition is -1.04% (inactive).

Turning to `Cc1ccccc1N1CC(c2nc3ccccc3[nH]2)CC1=O` (stereo not given), the inhibition was -11.9% (inactive).

With `O=[N+]([O-])c1cccc(C2=NCCS2)c1`, the inhibition was 8.55% (inactive).

Take `CN(C)c1ccc(/C=N/NC(=O)c2ccc(Cn3cc(Br)cn3)o2)cc1`: the inhibition was 73.5% (active).

Regarding `Cc1cccc(OCC(=O)Nc2ccccc2F)c1`, the inhibition is 74.7% (active).

In the case of `O=C(NCc1ccccc1Cl)c1csc2c1CCCCC2`, the inhibition is 11.2% (inactive).

Take `C/C(=N\NC(=O)c1cc(-c2ccc(O)cc2)nc2ccccc12)c1cccnc1`: the inhibition was 6.02% (inactive).

Turning to `COc1ccc(S(=O)(=O)N2CN(CCc3ccc(OC)c(OC)c3)c3nc4ccccc4nc32)cc1`, the inhibition was -10.2% (inactive).

On to `COCCSc1nnc(NC(=O)CCS(=O)(=O)Cc2ccccc2)s1`, for which the inhibition was -28.2% (inactive).

As to `OCCN1CCN(C(=S)c2ccc(-c3ccccc3)cc2)CC1`, the inhibition was 0.879% (inactive).

As to `Cc1nc(COc2cc3oc(=O)cc(C)c3cc2Cl)cs1`, the inhibition was 2.94% (inactive).

As to `COc1ccc(N2CCC(N3CCN(C)C(CCO)C3)CC2)cc1` (stereo not given), the inhibition is 0.592% (inactive).

For the compound `COc1ccccc1N1CCN(c2ncnc3sc(C)c(-c4ccccc4)c23)CC1`, the inhibition is 54.8% (inactive).

Turning to `O=C(CN1CCN(c2ccc(F)cc2)CC1)Nc1ccccc1`, the inhibition is -6.95% (inactive).

Turning to `Cc1c(CCC(=O)N[C@@H](CC(C)C)C(=O)O)c(=O)oc2c(C)c3oc4c(c3cc12)CCCC4`, the inhibition was -1.24% (inactive).

Turning to `Oc1ccc(C2Nc3cccc4cccc(c34)N2)cc1`, the inhibition was -4.55% (inactive).

For the compound `O=C(COc1ccc2oc3c(c2c1)CCCC3)Nc1ccccn1`, the inhibition is 57.2% (active).

The values are drawn from PubChem BioAssay AID2315 (National Center for Advancing Translational Sciences (NCATS), 2010).
